PMC7862700, “An all-to-all approach to the identification of sequence-specific readers for epigenetic DNA modifications on cytosine”

Tests used:
Experiment in all cases: DAPPL (digital affinity profiling via proximity ligation, sequencing); 10 mM Tris-HCl pH 7.5, 50 mM NaCl, 1 mM DTT, 4% glycerol, room temperature, 30 min; GST-TFs on glutathione beads, 16-mer random dsDNA library, 0.1% formaldehyde crosslink after washing; high values mean tight binding
[1] = biological target: T1, FEV (Homo sapiens, UniProt Q99581 1-238); settings: protein: recombinant; tags: N-terminal GST; dsDNA, one strand shown
T1 sequence: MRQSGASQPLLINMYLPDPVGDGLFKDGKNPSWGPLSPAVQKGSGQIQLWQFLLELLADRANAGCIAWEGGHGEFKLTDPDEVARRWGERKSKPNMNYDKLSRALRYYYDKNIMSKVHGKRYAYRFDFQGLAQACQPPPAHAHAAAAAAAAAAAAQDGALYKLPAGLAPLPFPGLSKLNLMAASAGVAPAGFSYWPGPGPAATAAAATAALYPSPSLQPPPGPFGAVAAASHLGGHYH
In short: (§1)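 Pools of DNA-barcoded human transcription factors, expressed in yeast as GST fusions on glutathione beads and combined with a tag-only sample, were incubated with 200 nmole of a 16-mer random double-stranded DNA library. Incubation took 30 min at room temperature in Tris/NaCl/DTT/glycerol buffer and was followed by washing, 0.1% formaldehyde crosslinking, proximity ligation (BsaI/T4 ligase, 1 h, 37 °C), PCR amplification and sequencing on an Illumina NextSeq500. Binding signal is the ratio of a hexamer's read frequency for a factor to its frequency for the tag-only sample.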

[2] = biological target: ETV5 (Homo sapiens, UniProt P41161 1-510); settings: protein: recombinant; tags: N-terminal GST; dsDNA, one strand shown
Chain of ETV5 (P41161 whole entry): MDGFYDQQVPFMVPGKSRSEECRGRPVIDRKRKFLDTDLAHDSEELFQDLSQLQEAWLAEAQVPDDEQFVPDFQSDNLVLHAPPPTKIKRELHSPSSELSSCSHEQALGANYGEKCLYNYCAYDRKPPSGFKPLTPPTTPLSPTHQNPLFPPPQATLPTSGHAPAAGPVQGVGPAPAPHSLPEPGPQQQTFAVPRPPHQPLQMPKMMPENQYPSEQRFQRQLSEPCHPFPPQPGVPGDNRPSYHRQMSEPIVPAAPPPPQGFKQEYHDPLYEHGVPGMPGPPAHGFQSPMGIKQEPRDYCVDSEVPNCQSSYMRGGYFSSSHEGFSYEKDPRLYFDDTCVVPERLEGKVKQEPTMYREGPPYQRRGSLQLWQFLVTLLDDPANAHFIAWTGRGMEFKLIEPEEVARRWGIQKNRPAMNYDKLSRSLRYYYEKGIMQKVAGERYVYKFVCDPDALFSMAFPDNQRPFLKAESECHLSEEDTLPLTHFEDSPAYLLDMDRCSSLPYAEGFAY
In short: as §1

[3] = biological target: HSF1 (Homo sapiens, UniProt Q00613 1-529); settings: protein: recombinant; tags: N-terminal GST; chain copies: 3; dsDNA, one strand shown
Chain of HSF1 (Q00613 whole entry): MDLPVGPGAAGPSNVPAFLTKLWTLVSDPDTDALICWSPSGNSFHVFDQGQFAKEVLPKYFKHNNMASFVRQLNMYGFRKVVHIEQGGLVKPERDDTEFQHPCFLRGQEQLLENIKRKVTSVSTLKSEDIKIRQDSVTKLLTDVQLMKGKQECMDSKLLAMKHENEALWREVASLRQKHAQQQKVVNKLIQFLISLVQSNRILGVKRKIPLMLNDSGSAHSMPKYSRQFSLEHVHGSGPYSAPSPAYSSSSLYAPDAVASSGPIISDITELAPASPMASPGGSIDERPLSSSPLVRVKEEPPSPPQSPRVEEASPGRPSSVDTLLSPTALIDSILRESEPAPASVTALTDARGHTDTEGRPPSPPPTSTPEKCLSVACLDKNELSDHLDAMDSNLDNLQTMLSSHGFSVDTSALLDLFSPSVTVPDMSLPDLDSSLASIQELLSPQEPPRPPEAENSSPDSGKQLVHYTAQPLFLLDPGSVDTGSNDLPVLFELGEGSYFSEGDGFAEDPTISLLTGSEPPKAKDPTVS
In short: as §1

[4] = biological target: T2, SPIC (Homo sapiens, UniProt Q8N5J4 1-248); settings: protein: recombinant; tags: N-terminal GST; dsDNA, one strand shown
T2 sequence: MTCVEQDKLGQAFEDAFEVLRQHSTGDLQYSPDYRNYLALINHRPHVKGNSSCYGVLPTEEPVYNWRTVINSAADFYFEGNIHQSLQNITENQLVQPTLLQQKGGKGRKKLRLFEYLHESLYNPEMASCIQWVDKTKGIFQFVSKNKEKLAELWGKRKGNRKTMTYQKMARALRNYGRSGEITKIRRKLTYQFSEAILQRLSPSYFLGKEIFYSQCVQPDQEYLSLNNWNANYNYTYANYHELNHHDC
In short: as §1

[5] = biological target: ELF4 (Homo sapiens, UniProt Q99607 1-663); settings: protein: recombinant; tags: N-terminal GST; dsDNA, one strand shown
Chain of ELF4 (Q99607 whole entry): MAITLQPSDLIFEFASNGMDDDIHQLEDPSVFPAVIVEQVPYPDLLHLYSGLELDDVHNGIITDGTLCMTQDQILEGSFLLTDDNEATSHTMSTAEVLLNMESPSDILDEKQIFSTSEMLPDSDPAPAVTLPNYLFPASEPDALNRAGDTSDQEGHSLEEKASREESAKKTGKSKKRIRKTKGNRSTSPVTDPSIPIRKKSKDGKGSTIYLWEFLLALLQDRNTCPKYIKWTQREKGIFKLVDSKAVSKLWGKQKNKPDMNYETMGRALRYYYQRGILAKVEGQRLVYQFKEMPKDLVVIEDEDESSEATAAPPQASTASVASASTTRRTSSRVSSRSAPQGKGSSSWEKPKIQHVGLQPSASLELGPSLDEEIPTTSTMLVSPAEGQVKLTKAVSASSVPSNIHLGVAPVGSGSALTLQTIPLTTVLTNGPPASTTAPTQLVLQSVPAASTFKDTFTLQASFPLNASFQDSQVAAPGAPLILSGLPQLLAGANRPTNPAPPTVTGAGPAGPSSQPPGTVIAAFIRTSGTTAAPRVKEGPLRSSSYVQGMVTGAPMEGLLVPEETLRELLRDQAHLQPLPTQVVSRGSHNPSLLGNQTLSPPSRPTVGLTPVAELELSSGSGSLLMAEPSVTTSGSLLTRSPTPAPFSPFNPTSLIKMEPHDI
In short: as §1

[6] = biological target: T3, ELK4 (Homo sapiens, UniProt P28324-2 1-405); settings: protein: recombinant; tags: N-terminal GST; dsDNA, one strand shown
T3 sequence: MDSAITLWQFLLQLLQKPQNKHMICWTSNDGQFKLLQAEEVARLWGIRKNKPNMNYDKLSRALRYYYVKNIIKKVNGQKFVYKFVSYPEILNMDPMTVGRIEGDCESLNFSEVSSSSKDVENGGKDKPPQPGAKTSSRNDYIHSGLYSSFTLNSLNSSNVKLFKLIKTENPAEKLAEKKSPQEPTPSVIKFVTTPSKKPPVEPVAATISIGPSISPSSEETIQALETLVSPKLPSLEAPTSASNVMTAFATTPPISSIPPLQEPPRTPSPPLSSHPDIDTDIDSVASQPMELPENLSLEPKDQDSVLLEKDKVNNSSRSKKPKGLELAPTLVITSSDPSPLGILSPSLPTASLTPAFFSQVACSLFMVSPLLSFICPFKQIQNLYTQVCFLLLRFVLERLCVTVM
In short: as §1

[7] = biological target: T4, ETV2 (Homo sapiens, UniProt O00321 1-342); settings: protein: recombinant; tags: N-terminal GST; dsDNA, one strand shown
T4 sequence: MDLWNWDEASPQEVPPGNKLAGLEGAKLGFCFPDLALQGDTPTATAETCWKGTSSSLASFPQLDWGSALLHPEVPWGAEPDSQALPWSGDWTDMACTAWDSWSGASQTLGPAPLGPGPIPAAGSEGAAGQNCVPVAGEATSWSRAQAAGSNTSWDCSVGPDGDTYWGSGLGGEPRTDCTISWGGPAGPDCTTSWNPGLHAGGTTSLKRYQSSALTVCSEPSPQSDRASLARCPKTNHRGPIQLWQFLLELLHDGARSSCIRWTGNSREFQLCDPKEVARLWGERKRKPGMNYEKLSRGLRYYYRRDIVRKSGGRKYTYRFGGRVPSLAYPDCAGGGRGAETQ
In short: as §1

[8] = biological target: T5, ELF3 (Homo sapiens, UniProt P78545 1-371); settings: protein: recombinant; tags: N-terminal GST; dsDNA, one strand shown
T5 sequence: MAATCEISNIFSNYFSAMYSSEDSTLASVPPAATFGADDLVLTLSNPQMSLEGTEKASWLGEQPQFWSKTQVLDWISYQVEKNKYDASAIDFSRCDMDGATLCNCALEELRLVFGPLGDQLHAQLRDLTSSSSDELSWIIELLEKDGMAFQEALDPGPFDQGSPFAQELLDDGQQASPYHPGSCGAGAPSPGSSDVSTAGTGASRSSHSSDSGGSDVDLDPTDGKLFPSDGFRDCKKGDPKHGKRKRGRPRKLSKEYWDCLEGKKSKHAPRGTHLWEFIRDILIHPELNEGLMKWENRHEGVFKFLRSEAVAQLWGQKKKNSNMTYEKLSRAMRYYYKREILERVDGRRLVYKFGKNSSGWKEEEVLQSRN
In short: as §1

[9] = biological target: CRX (Homo sapiens, UniProt O43186 1-299); settings: protein: recombinant; tags: N-terminal GST; dsDNA, one strand shown
Chain of CRX (O43186 whole entry): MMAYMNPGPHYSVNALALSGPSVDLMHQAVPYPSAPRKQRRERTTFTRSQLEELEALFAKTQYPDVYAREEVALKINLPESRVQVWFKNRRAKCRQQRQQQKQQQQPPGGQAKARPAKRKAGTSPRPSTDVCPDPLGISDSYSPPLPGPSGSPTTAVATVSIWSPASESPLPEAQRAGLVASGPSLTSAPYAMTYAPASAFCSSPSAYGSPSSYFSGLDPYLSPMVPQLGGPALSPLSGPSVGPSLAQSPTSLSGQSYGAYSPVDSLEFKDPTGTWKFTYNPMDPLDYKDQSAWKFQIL
In short: as §1

[10] = biological target: ETV1 (Homo sapiens, UniProt P50549 1-477); settings: protein: recombinant; tags: N-terminal GST; dsDNA, one strand shown
Chain of ETV1 (P50549 whole entry): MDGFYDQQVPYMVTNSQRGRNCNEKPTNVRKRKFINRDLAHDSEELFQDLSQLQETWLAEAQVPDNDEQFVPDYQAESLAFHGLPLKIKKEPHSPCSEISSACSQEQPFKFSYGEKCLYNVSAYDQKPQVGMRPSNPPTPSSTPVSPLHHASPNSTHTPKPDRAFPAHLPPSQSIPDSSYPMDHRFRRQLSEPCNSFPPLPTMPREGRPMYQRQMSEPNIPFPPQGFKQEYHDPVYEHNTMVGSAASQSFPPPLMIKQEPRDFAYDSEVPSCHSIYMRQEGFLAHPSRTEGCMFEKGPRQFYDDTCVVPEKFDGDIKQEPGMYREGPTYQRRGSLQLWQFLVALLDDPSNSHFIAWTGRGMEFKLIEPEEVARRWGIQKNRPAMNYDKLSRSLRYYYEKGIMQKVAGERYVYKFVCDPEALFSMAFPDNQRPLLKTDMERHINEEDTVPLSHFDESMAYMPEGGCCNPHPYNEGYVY
In short: as §1

[11] = biological target: T6, ERF (Homo sapiens, UniProt P50548 1-548); settings: protein: recombinant; tags: N-terminal GST; dsDNA, one strand shown
T6 sequence: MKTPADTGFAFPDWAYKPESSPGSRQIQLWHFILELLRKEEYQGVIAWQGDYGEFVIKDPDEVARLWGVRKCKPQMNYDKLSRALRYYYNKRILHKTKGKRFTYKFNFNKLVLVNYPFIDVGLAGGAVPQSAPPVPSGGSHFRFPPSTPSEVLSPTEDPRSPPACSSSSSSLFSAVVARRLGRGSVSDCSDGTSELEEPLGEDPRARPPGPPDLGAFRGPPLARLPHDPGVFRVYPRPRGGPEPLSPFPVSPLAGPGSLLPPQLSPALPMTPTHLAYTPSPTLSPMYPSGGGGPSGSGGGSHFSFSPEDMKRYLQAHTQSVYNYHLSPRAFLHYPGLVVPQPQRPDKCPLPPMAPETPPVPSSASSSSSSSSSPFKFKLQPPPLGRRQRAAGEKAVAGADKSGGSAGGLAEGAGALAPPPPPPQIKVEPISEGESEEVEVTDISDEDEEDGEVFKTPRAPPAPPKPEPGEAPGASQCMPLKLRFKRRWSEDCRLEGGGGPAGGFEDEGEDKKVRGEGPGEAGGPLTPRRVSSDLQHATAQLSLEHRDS
In short: as §1

[12] = biological target: T7, ETV3L (Homo sapiens, UniProt Q6ZN32 1-361); settings: protein: recombinant; tags: N-terminal GST; dsDNA, one strand shown
T7 sequence: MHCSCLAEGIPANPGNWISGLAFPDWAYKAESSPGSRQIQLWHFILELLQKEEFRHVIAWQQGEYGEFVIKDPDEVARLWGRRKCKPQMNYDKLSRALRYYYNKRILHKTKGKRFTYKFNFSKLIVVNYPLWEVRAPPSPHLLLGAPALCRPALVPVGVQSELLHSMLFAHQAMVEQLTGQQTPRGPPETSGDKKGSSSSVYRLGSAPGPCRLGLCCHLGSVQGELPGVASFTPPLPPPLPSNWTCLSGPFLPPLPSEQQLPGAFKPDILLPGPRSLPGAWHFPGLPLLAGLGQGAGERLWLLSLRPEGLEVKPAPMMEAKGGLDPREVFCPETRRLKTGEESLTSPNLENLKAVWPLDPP
In short: as §1

[13] = biological target: T8, ETS2 (Homo sapiens, UniProt P15036 1-469); settings: protein: recombinant; tags: N-terminal GST; dsDNA, one strand shown
T8 sequence: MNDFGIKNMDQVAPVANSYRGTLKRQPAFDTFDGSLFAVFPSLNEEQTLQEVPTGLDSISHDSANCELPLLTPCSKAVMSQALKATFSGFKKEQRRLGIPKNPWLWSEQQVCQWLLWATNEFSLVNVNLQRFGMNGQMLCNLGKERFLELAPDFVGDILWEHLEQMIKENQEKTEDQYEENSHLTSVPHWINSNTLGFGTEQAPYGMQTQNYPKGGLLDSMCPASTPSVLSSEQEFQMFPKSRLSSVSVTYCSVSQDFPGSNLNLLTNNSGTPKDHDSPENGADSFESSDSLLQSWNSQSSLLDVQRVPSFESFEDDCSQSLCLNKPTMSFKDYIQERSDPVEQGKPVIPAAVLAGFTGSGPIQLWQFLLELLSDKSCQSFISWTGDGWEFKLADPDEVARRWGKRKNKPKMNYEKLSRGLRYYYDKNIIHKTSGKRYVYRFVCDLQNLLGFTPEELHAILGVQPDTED
In short: as §1

[14] = biological target: T9, SPDEF (Homo sapiens, UniProt O95238 1-335); settings: protein: recombinant; tags: N-terminal GST; dsDNA, one strand shown
T9 sequence: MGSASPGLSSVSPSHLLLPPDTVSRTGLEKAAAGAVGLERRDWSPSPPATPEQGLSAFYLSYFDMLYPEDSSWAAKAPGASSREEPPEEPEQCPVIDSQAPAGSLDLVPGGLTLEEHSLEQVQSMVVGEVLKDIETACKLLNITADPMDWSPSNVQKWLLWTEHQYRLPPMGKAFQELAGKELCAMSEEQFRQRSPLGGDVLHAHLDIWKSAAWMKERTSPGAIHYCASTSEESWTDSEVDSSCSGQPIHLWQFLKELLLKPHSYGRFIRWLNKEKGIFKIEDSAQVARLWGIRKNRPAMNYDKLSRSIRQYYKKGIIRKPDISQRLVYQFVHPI
In short: as §1

[15] = biological target: T10, ETV7 (Homo sapiens, UniProt Q9Y603 1-341); settings: protein: recombinant; tags: N-terminal GST; dsDNA, one strand shown
T10 sequence: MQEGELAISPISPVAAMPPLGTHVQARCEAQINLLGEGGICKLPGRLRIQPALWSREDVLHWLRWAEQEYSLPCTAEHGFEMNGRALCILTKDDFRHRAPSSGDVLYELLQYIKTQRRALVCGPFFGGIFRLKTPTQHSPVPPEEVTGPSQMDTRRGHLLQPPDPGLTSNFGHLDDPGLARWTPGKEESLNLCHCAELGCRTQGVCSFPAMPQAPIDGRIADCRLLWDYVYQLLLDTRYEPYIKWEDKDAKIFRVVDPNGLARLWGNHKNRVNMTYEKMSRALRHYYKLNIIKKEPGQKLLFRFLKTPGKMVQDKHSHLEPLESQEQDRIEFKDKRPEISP
In short: as §1

[16] = biological target: T11, ELF5 (Homo sapiens, UniProt Q9UKW6-2 1-255); settings: protein: recombinant; tags: N-terminal GST; dsDNA, one strand shown
T11 sequence: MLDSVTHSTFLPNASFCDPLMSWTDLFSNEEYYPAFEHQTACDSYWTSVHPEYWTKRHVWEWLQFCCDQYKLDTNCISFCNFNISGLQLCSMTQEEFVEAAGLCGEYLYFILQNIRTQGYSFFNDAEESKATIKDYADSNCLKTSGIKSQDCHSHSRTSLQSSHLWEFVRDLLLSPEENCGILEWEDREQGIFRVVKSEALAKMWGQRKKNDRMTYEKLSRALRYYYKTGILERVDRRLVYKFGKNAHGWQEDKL
In short: as §1

[17] = biological target: T12, ETV3 (Homo sapiens, UniProt P41162-2 1-143); settings: protein: recombinant; tags: N-terminal GST; dsDNA, one strand shown
T12 sequence: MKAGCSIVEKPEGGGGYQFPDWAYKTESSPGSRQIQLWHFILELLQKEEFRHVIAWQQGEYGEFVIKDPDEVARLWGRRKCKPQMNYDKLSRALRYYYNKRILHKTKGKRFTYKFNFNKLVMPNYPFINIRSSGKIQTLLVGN
In short: as §1

[18] = biological target: ETV6 (Homo sapiens, UniProt P41212 1-452); settings: protein: recombinant; tags: N-terminal GST; dsDNA, one strand shown
Chain of ETV6 (P41212 whole entry): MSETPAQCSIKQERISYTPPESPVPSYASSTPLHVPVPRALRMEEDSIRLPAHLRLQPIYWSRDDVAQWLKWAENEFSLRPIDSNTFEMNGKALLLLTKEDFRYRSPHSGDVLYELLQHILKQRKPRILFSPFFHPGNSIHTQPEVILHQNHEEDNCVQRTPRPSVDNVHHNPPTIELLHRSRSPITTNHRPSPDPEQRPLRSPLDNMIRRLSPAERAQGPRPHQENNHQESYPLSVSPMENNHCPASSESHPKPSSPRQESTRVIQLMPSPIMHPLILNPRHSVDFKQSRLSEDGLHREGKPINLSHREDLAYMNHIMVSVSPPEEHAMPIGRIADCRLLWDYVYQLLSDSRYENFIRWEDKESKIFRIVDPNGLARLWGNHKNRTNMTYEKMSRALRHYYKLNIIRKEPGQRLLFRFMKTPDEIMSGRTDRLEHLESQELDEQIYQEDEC
In short: as §1

With ATTCCT the binding signal [1] was 1.34 fold enrichment (6-mer frequency, TF over GST control), the binding signal [2] was 1.39 fold enrichment (6-mer frequency, TF over GST control) and the binding signal [3] was 1.57 fold enrichment (6-mer frequency, TF over GST control). The binding signal [4] was 1.27 fold enrichment (6-mer frequency, TF over GST control), the binding signal [5] was 1.39 fold enrichment (6-mer frequency, TF over GST control) and the binding signal [6] was 1.22 fold enrichment (6-mer frequency, TF over GST control). The binding signal [7] was 1.45 fold enrichment (6-mer frequency, TF over GST control), the binding signal [8] was 1.2 fold enrichment (6-mer frequency, TF over GST control) and the binding signal [9] was 1.33 fold enrichment (6-mer frequency, TF over GST control). The binding signal [10] was 1.28 fold enrichment (6-mer frequency, TF over GST control), the binding signal [11] was 1.2 fold enrichment (6-mer frequency, TF over GST control) and the binding signal [12] was 1.32 fold enrichment (6-mer frequency, TF over GST control). The binding signal [13] was 1.39 fold enrichment (6-mer frequency, TF over GST control), the binding signal [14] was 1.32 fold enrichment (6-mer frequency, TF over GST control) and the binding signal [15] was 1.39 fold enrichment (6-mer frequency, TF over GST control). The binding signal [16] was 1.68 fold enrichment (6-mer frequency, TF over GST control), the binding signal [17] was 1.47 fold enrichment (6-mer frequency, TF over GST control) and the binding signal [18] was 1.35 fold enrichment (6-mer frequency, TF over GST control).
